This is one part of a sample in which hits are shown more often than they occur.
miR122 inh – miR-122 suppressors via Renilla sensor increase, primary screen, cell-based, Huh7 psiCHECK-miR122, Renilla luciferase, single point; 48 h; activation, % at 12.5 µM; 340,000 compounds, 0.14% hits;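 active = mean activation of 30% or more, with every replicate also reaching 30%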;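 also: 0% = median of neutral control wells and 100% = median of positive control wells; higher luciferase signal means stronger suppression of miR-122 activity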
The depositor's hits bear a star.

SMILES	miR122 inh
O=C1NC(=O)N(CCC2=CCCCC2)C(=O)/C1=C\c1cccs1	33*
c1ccc(-c2cc(-c3ccccc3)[n+](-c3ccccc3)c(-c3ccccc3)c2)cc1	59*
CC(C)C(NC(=O)C(C(C)C)N(C)C)C(=O)N(C)C(C(=O)N1CCCC1C(=O)N1CCCC1C(=O)NCc1ccccc1)C(C)C (configuration not stated)	-95
Oc1ccc(/C=N/NP(=S)(c2ccccc2)c2ccccc2)cc1	-96
O=P(Nc1ccccc1)(Nc1ccccc1)Oc1ccc(Cl)cc1	-322
C[C@@H]1O[C@@H](O[C@H]2C[C@@H](O)[C@]3(CO)[C@H]4[C@H](O)C[C@]5(C)[C@@H](C6COC(=O)C6)CC[C@]5(O)[C@@H]4CC[C@]3(O)C2)[C@H](O)[C@H](O)[C@H]1O (some centres not stated)	-114

Screening data: PubChem, Broad Institute
